Measurements: PubChem BioAssay (EPA / NIEHS)
The source made the active and inactive calls. The calls were made as follows: active = hit-call score of the fitted dose curve at least 0.9, where 1 is the maximum; inactive = score below 0.9.

What was measured:
Settings in all cases: mRNA level, 48 h; actives raise or lower the signal
MYC, MYC (gene 4609) = experiment: LTEA_HepaRG_MYC: Life Technologies and Expression Analysis (LTEA) Assay for MYC using HepaRG (AID 2283518)
In short: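 MYC transcript changes, up or down relative to 0.5% DMSO, from TaqMan qRT-PCR normalized to three housekeeping genes. Human HepaRG cultures received chemicals for 48 h at eight half-log concentrations up to 100 uM, in duplicate.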

[1] = read-out: matrix metalloproteinase-3 (MMP3), MMP3 (gene 4314); experiment: LTEA_HepaRG_MMP3: Life Technologies and Expression Analysis (LTEA) Assay for matrix metalloproteinase-3 (MMP3) using HepaRG (AID 2283519)
In short: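 qRT-PCR read-out of MMP3 mRNA (normalised to three housekeeping genes) in HepaRG liver cells after 48 h chemical exposure; 8-point half-log series, top 100 uM, 0.5% DMSO vehicle. Bidirectional curve fitting against DMSO baseline.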

[2] = read-out: Paternally Expressed 10 (PEG10), PEG10 (gene 23089); experiment: LTEA_HepaRG_PEG10: Life Technologies and Expression Analysis (LTEA) Assay for Paternally Expressed 10 (PEG10) using HepaRG (AID 2283520);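 as to AC50: PEG10 transcript by qRT-PCR normalised to ACTB GAPDH and POLR2A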
In short: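 After 48 h exposure of differentiated HepaRG cells (0.5% DMSO vehicle, eight concentrations up to 100 uM, duplicates), PEG10 mRNA was measured by TaqMan qRT-PCR. Values were normalised to endogenous control genes and analysed bidirectionally against vehicle.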

[3] = read-out: Nuclear factor NF-kappa-B p105 subunit (Homo sapiens) (UniProt P19838); experiment: LTEA_HepaRG_NFKB1: Life Technologies and Expression Analysis (LTEA) Assay for Nuclear Factor Kappa B Subunit 1 (NFKB1) using HepaRG (AID 2283521)
In short: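 Differentiated human HepaRG cells were exposed for 48 h in serum-free induction medium to eight concentrations (top 100 uM, half-log steps, 0.5% DMSO), in duplicate. NFKB1 mRNA was measured by TaqMan qRT-PCR, normalized to ACTB/GAPDH/POLR2A, and fitted bidirectionally against DMSO.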

[4] = read-out: Protein phosphatase 2A (PPP2R4), PTPA (gene 5524); experiment: LTEA_HepaRG_PPP2R4: Life Technologies and Expression Analysis (LTEA) Assay for Protein phosphatase 2A (PPP2R4) using HepaRG (AID 2283522)
In short: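 Using HepaRG cultures maintained in 0.5% DMSO, chemicals are tested 48 h at up to 100 uM in duplicate. Induction or suppression of PPP2R4 mRNA, measured by qRT-PCR, is fitted bidirectionally against the vehicle baseline.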

[5] = read-out: Phosphatase and tensin (PTEN), PTEN (gene 5728); experiment: LTEA_HepaRG_PTEN: Life Technologies and Expression Analysis (LTEA) Assay for Phosphatase and tensin (PTEN) using HepaRG (AID 2283523)
In short: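 HepaRG, 48 h exposure, 8-pt half-log series from 100 uM top, 0.5% DMSO vehicle, duplicates. Readout: Fluidigm qRT-PCR of PTEN transcript; housekeeping normalization (ACTB, GAPDH, POLR2A). Gain or loss fitted relative to DMSO baseline.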

[6] = read-out: solute carrier (SLC22A1), SLC22A1 (gene 6580); experiment: LTEA_HepaRG_SLC22A1: Life Technologies and Expression Analysis (LTEA) Assay for solute carrier (SLC22A1) using HepaRG (AID 2283524)
In short: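 qRT-PCR readout (TaqMan, Fluidigm arrays) of SLC22A1 transcript, normalized to three housekeeping genes; bidirectional curve fit relative to 0.5% DMSO vehicle. Differentiated human HepaRG cells, 48 h chemical exposure, top concentration 100 uM, half-log steps, eight points.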

[7] = read-out: Pyruvate Dehydrogenase Kinase 4 (PDK4), PDK4 (gene 5166); experiment: LTEA_HepaRG_PDK4: Life Technologies and Expression Analysis (LTEA) Assay for Pyruvate Dehydrogenase Kinase 4 (PDK4) using HepaRG (AID 2283525)
In short: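 HepaRG (human liver line), 48 h chemical exposure, 8-pt half-log CRC top 100 uM, 0.5% DMSO vehicle, duplicates. Readout: TaqMan qRT-PCR of PDK4 mRNA, housekeeping-normalized; gain/loss fit relative to DMSO baseline.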

[8] = read-out: NAD(P)H dehydrogenase [quinone] 1 (NQO1), NQO1 (gene 1728); experiment: LTEA_HepaRG_NQO1: Life Technologies and Expression Analysis (LTEA) Assay for NAD(P)H dehydrogenase [quinone] 1 (NQO1) using HepaRG (AID 2283526)
In short: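 In this assay, gene expression is read by qRT-PCR after 48 h exposure of HepaRG cells to eight concentrations (max 100 uM, half-log) in 0.5% DMSO. Each chemical runs in duplicate, and activity is scored relative to vehicle.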

[9] = read-out: Nuclear factor erythroid 2-related factor 2 (Homo sapiens) (UniProt Q16236); experiment: LTEA_HepaRG_NFE2L2: Life Technologies and Expression Analysis (LTEA) Assay for Nuclear factor erythroid 2-related factor 2 (NFE2L2) Transcription Factor using HepaRG (AID 2283527)
In short: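 HepaRG, 48 h dosing, 8-pt half-log series from 100 uM in 0.5% DMSO, duplicates. Read-out: NFE2L2 mRNA by qRT-PCR (ACTB/GAPDH/POLR2A normalization). Bidirectional curve fit vs DMSO baseline.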

[10] = read-out: succinate dehydrogenase complex iron sulfur subunit B (SDHB), SDHB (gene 6390); experiment: LTEA_HepaRG_SDHB: Life Technologies and Expression Analysis (LTEA) Assay for succinate dehydrogenase complex iron sulfur subunit B (SDHB) using HepaRG (AID 2283528)
In short: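 HepaRG, 48 h exposure, 8-pt half-log series from 100 uM in 0.5% DMSO, duplicates. Readout: SDHB mRNA by Fluidigm qRT-PCR vs housekeeping genes; bidirectional fit relative to DMSO.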

[11] = read-out: solute carrier (SLCO1B1), SLCO1B1 (gene 10599); experiment: LTEA_HepaRG_SLCO1B1: Life Technologies and Expression Analysis (LTEA) Assay for solute carrier (SLCO1B1) using HepaRG (AID 2283530)
In short: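 SLCO1B1 transcript levels were quantified by TaqMan qRT-PCR using three housekeeping genes for normalization. This followed 48 h chemical exposure (100 uM top, half-log, 8 points, 0.5% DMSO) of HepaRG liver cells, with gain or loss fitted relative to DMSO.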

[12] = read-out: sulfotransferase 2A1 (SULT2A1), SULT2A1 (gene 6822); experiment: LTEA_HepaRG_SULT2A1: Life Technologies and Expression Analysis (LTEA) Assay for sulfotransferase 2A1 (SULT2A1) using HepaRG (AID 2283531)
In short: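 Expression change of SULT2A1, by qRT-PCR with three housekeeping-gene normalization, was scored bidirectionally versus DMSO. Cells: differentiated HepaRG, dosed in duplicate for 48 h across 8 points, highest 100 µM, half-log dilution, 0.5% DMSO.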

[13] = read-out: Transforming Growth Factor (TGFA), TGFA (gene 7039); experiment: LTEA_HepaRG_TGFA: Life Technologies and Expression Analysis (LTEA) Assay for Transforming Growth Factor (TGFA) using HepaRG (AID 2283532)
In short: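 qRT-PCR read-out of TGFA transcript, normalized to three housekeeping genes, fitted bidirectionally against 0.5% DMSO baseline. Human HepaRG cultures received chemicals for 48 h at eight half-log concentrations, top 100 uM.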

TIMP1, TIMP1 (gene 7076) = experiment: LTEA_HepaRG_TIMP1: Life Technologies and Expression Analysis (LTEA) Assay for TIMP1 using HepaRG (AID 2283534)
In short: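 Bidirectional change in TIMP1 transcript versus 0.5% DMSO, measured by TaqMan qRT-PCR with three housekeeping genes for normalization. HepaRG human liver cells dosed 48 h in duplicate, top concentration 100 uM with half-log dilutions.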

[14] = read-out: Tumor necrosis factor receptor 1 (TNFRSF1A), TNFRSF1A (gene 7132); experiment: LTEA_HepaRG_TNFRSF1A: Life Technologies and Expression Analysis (LTEA) Assay for Tumor necrosis factor receptor 1 (TNFRSF1A) using HepaRG (AID 2283535)
In short: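 mRNA measured by qRT-PCR (TaqMan, Fluidigm arrays) against ACTB/GAPDH/POLR2A housekeepers after 48 h chemical exposure of HepaRG cells. Top concentration 100 uM, half-log 8-point series, duplicates; vehicle 0.5% DMSO, both fit directions.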

[15] = read-out: Thyroid Hormone Responsive (THRSP), THRSP (gene 7069); experiment: LTEA_HepaRG_THRSP: Life Technologies and Expression Analysis (LTEA) Assay for Thyroid Hormone Responsive (THRSP) using HepaRG (AID 2283536)
In short: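 qRT-PCR read-out (Fluidigm TaqMan), housekeeping-normalized (ACTB/GAPDH/POLR2A). HepaRG, 48 h chemical exposure, 8-pt half-log series from 100 uM in 0.5% DMSO, duplicates. Bidirectional curve fit vs 0.5% DMSO baseline.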

[16] = read-out: Cellular tumor antigen p53 (Homo sapiens) (UniProt P04637); experiment: LTEA_HepaRG_TP53: Life Technologies and Expression Analysis (LTEA) Assay for Tumor Protein P53 (TP53) using HepaRG (AID 2283537)
In short: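 HepaRG, 48 h exposure, top 100 uM, half-log 8-point, 0.5% DMSO vehicle, duplicates. Read: TP53 mRNA by TaqMan qRT-PCR, normalised to ACTB/GAPDH/POLR2A; bidirectional fit vs DMSO.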

[17] = read-out: Signal transducer and activator of transcription 3 (Homo sapiens) (UniProt P40763); experiment: LTEA_HepaRG_STAT3: Life Technologies and Expression Analysis (LTEA) Assay for Signal transducer and activator of transcription (STAT3) using HepaRG (AID 2283529)
In short: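 HepaRG, 48 h exposure, 8-pt half-log series (top 100 uM), 0.5% DMSO vehicle, duplicates. Readout: STAT3 transcript by Fluidigm qRT-PCR, housekeeping-normalized; bidirectional fit vs DMSO baseline.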

[18] = read-out: Transforming Growth Factor (TGFB1), TGFB1 (gene 7040); experiment: LTEA_HepaRG_TGFB1: Life Technologies and Expression Analysis (LTEA) Assay for Transforming Growth Factor (TGFB1) Transporter using HepaRG (AID 2283533)
In short: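 TGFB1 transcript measured by qRT-PCR with normalisation to three housekeeping genes (ACTB, GAPDH, POLR2A); human HepaRG line treated in duplicate for 48 hr with an 8-point series topping at 100 uM, 0.5% DMSO vehicle, bidirectionally fitted.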

Measured: AC50

Cellular tumor antigen p53 (Homo sapiens), sequence (P04637 whole entry, looked up): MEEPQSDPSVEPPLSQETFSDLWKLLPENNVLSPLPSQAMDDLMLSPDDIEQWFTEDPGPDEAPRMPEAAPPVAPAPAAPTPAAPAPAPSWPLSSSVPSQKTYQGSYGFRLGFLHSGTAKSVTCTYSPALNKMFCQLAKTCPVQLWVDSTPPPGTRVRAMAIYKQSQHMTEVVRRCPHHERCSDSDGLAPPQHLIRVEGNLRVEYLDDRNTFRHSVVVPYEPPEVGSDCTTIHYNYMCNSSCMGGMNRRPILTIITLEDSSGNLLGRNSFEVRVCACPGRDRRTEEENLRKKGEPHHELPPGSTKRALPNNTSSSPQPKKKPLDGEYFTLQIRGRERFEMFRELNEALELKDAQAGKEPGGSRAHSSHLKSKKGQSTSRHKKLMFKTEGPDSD
Nuclear factor NF-kappa-B p105 subunit (Homo sapiens), sequence (P19838 whole entry, looked up): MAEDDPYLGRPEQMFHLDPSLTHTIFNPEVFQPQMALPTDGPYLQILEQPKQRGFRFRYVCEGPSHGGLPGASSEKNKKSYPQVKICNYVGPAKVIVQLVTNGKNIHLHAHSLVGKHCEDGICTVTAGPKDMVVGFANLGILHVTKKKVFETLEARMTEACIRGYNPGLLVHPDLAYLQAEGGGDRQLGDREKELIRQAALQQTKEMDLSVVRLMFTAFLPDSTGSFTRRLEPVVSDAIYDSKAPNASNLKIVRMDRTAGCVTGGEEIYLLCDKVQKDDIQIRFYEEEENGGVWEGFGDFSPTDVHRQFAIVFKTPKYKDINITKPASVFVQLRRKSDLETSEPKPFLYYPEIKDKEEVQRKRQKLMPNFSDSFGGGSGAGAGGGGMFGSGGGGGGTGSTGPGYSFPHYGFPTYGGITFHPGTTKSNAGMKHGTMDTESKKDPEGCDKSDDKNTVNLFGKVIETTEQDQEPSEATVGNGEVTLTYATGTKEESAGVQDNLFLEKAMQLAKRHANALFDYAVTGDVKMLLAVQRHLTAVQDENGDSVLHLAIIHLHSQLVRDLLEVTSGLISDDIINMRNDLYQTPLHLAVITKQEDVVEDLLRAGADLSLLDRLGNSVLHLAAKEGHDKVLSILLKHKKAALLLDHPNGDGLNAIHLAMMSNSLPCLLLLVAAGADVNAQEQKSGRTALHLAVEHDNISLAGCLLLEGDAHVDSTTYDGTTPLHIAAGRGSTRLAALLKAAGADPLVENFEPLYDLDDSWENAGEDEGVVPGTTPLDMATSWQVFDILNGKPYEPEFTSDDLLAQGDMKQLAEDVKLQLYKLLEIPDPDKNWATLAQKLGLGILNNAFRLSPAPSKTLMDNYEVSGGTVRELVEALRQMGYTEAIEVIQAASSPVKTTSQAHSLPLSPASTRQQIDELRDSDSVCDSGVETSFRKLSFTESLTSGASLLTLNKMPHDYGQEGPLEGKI
Nuclear factor erythroid 2-related factor 2 (Homo sapiens), sequence (Q16236 whole entry, looked up): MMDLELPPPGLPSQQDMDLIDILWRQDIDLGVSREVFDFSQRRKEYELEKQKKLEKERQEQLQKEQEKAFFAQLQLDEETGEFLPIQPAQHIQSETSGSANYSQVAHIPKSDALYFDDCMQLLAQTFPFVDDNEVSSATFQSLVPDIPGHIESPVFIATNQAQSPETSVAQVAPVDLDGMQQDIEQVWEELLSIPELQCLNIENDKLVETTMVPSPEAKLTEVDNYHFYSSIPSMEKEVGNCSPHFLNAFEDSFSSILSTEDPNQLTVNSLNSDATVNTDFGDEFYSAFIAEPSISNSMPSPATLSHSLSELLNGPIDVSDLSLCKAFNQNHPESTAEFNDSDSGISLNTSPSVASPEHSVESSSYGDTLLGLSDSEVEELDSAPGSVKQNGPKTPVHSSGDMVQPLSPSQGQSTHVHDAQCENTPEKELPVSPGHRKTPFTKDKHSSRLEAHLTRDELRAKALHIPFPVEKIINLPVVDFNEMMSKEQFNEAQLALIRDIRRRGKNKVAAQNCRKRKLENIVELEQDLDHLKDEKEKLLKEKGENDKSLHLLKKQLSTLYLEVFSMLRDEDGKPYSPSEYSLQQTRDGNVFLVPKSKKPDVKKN
Signal transducer and activator of transcription 3 (Homo sapiens), sequence (P40763 whole entry, looked up): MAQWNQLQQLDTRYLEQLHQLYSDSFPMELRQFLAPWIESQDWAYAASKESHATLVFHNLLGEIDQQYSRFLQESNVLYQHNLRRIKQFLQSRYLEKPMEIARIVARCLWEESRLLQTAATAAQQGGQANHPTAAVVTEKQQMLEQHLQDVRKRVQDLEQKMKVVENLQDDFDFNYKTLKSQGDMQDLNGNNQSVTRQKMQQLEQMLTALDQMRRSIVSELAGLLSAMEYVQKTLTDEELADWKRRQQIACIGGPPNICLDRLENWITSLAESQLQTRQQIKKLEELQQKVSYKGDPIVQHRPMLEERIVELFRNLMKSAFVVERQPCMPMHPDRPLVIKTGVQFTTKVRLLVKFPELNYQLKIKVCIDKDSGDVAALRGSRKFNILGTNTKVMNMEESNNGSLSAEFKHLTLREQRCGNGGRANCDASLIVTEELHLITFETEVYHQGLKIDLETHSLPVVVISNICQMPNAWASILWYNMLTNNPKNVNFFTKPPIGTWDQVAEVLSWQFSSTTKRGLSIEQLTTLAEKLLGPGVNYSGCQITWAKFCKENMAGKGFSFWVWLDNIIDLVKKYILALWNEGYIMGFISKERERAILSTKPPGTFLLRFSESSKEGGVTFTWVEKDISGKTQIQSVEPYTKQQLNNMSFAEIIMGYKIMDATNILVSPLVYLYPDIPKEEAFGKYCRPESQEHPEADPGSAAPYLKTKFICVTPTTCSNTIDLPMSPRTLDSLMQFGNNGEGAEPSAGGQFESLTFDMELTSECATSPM

Oc1cc2ccccc2c2ccccc12
active: [2] 50 µM | [6] 50 µM
not listed: [17] | [18]
inactive: all other assays above

CC(C)(C)c1cccc(C(C)(C)C)c1O
not listed: [17] | [18]
inactive: all other assays above

O=c1c(-c2ccc(O)cc2)coc2cc(O)ccc12
not listed: [1] | TIMP1, TIMP1 (gene 7076) | [17] | [18]
inactive: all other assays above

CN1CCC[C@H]1c1cccnc1
not listed: [3] | TIMP1, TIMP1 (gene 7076) | [16] | [17] | [18]
inactive: all other assays above

OC1CCCCC1
not listed: [3] | TIMP1, TIMP1 (gene 7076)
inactive: all other assays above

CCCCCCCC(=O)O
active: [9] 12.3 µM
not listed: [3] | TIMP1, TIMP1 (gene 7076) | [17] | [18]
inactive: all other assays above

OCCC(F)(F)C(F)(F)C(F)(F)C(F)(F)C(F)(F)C(F)(F)F
not listed: [3] | [18]
inactive: all other assays above
